Measured values taken from publication PMC7819943, “Rice protein-binding microarrays: a tool to detect cis-acting elements near promoter regions in rice”.
Whole data set: some 68,000 sequences, median “fluorescence intensity (a.u.)” near 9,100, cut for the highest 2% near 16,000. Shown is part of a subset that was picked to be rich in the highest values.

These sequences were tested against OsWRKY34 (Oryza sativa, UniProt Q0JBA9 1-250) (assay: protein-binding microarray (RPBM); PBS, 2% BSA, 51.3 ng/ul salmon testes DNA, 50 uM zinc acetate, 200 nM TF, 25 C, 1 h; high values mean tight binding). Conditions: protein: recombinant; tags: N-terminal polyhistidine and DsRed monomer fusion (pET32a); label: CyDye5-dUTP incorporated in the synthesized complementary strand; 3' TTTTT single-stranded linker to array surface; dsDNA, one strand shown.
Method in brief: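 Binding signal is defined as the fluorescence intensity of each feature in arbitrary units, read on an Axon 4000B scanner. Transcription factors with N-terminal polyhistidine and DsRed fusions came from E. coli BL21-CodonPlus and were purified on Ni–NTA. They were incubated at 200 nM for 1 h at 25 °C on a custom Agilent array that had been made double-stranded with Cy5-dUTP, with 50 µM zinc acetate present, and the array was washed.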

Chain of OsWRKY34 (Q0JBA9 entry or part of it): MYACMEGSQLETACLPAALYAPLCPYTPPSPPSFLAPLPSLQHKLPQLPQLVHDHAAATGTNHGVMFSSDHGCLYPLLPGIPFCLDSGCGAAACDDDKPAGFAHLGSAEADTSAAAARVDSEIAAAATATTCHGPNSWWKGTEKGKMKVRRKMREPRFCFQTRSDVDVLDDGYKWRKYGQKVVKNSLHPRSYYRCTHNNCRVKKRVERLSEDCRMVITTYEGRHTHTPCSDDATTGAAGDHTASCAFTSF

| Sequence | binding signal |
| --- | --- |
| ACTGTATATCGATGGCCCACTCGGCCCGACCCGTCCCGGCCGGAGTCACCTAGTGCAG | 10600 fluorescence intensity (a.u.) |
| CCTAAATGTTTGACACCGTTGACTTTTTTAAACATATTTGCGGAGTCACCTAGTGCAG | 33000 fluorescence intensity (a.u.) |
| AGGCTTCCAATCTTGTGCTAATCTGCTGGTGAAGTATATGCGGAGTCACCTAGTGCAG | 8480 fluorescence intensity (a.u.) |
| CTGCGGCCCGGCGGGAGTGGGAGGGGCGGCGGGCCGGACCCGGAGTCACCTAGTGCAG | 9720 fluorescence intensity (a.u.) |
| GGCGGATTTCGGTTTCTTCGTGTGTTTGTTGGTTGCGTTGCGGAGTCACCTAGTGCAG | 12700 fluorescence intensity (a.u.) |
| TTTGGGATAAATCATGAGGGGTTAAAAGTTGTTATATTTTCGGAGTCACCTAGTGCAG | 10100 fluorescence intensity (a.u.) |
| TCACGGCCCCGCCGACCTCACGTCACCTTTTGTTGCGAGTCGGAGTCACCTAGTGCAG | 8110 fluorescence intensity (a.u.) |
| ATATTATAAGTTGTTTTGACTTTTTGCTAGTCAAACTTATCGGAGTCACCTAGTGCAG | 14200 fluorescence intensity (a.u.) |
| GCCCGCGCCGTCTACCAGGACGCCGACGTCTACCTCCTCGCGGAGTCACCTAGTGCAG | 8470 fluorescence intensity (a.u.) |
| TTTGGGGTGTGTTTTTGTCTAGAGGTAAAGTTTTTAAAGTCGGAGTCACCTAGTGCAG | 10600 fluorescence intensity (a.u.) |
| GCTGTTGACTTTTTCTCACGTGATTGACCTTTCGTCTTATCGGAGTCACCTAGTGCAG | 28400 fluorescence intensity (a.u.) |
| CTCGTATAGTTAGCTTGGAGGACTGAGCTTTGTGGGTGGGCGGAGTCACCTAGTGCAG | 8880 fluorescence intensity (a.u.) |
| GCGGGATCGCGCGGGCGGCGGCGGCGGCGGGGAGGGGATGCGGAGTCACCTAGTGCAG | 16900 fluorescence intensity (a.u.) |
| TAAAACGAATGGTCAAACGTTGGTCGAAAAGTCAACGGCGCGGAGTCACCTAGTGCAG | 14400 fluorescence intensity (a.u.) |
| ACAGCGACCTTTTGCTGCAAAGCTTTGTTGGGTTTGGGCTCGGAGTCACCTAGTGCAG | 8470 fluorescence intensity (a.u.) |
| CGTAGAAGATGTTGCTGTTGCCGCCGTTGACGAACTTGGTCGGAGTCACCTAGTGCAG | 8810 fluorescence intensity (a.u.) |
| TTTTCAGTAGATAACATCGTTGACTTTTCAACGAATATTTCGGAGTCACCTAGTGCAG | 14400 fluorescence intensity (a.u.) |
| GCTCTCTTTCCGCTTCTACCCTCGTCACGTCCACGAAATCCGGAGTCACCTAGTGCAG | 14900 fluorescence intensity (a.u.) |
| GTGGGCCCCGCCCGTGTGATCGTGTCTCTGTTTCGTTTTCCGGAGTCACCTAGTGCAG | 12100 fluorescence intensity (a.u.) |
| AAACCATGCGGCGCACGAGCCACTCGCACTCGCACTCGCACGGAGTCACCTAGTGCAG | 9360 fluorescence intensity (a.u.) |
| AACTTGAGCGTTGACCGCTTTGACTCCTCTTCTTTCTCCACGGAGTCACCTAGTGCAG | 24900 fluorescence intensity (a.u.) |
| TTTAATGTATGGTGCCGTTGACTTTTTTTATCAATATTTGCGGAGTCACCTAGTGCAG | 41200 fluorescence intensity (a.u.) |

| Sequence | binding signal |
| --- | --- |
| GACACCACATAAAGACACCCATCCCCGTGATCAACTACCTCGGAGTCACCTAGTGCAG | 8320 fluorescence intensity (a.u.) |
| CCGTCGATTTGGTTGGTTGGTTGATCGGCGGCGAGGAGGGCGGAGTCACCTAGTGCAG | 11400 fluorescence intensity (a.u.) |
| TTCGCTCACCTCTCGATCGATCGACCTGCCAACATCAACACGGAGTCACCTAGTGCAG | 10400 fluorescence intensity (a.u.) |
| CTGCTTTTATAGTTTGGTGGGCTTTTCTTTGCTAGTGGGCCGGAGTCACCTAGTGCAG | 10600 fluorescence intensity (a.u.) |
| CCTTAACACTTAATCCATGTGATGCATCTGTCATGCAACTCGGAGTCACCTAGTGCAG | 8250 fluorescence intensity (a.u.) |
| GGGAGGGAGAGGAGGCGGAGGAGGAGGAGGTGGAGGAGTACGGAGTCACCTAGTGCAG | 8610 fluorescence intensity (a.u.) |
| CCGTGGTTGGGGTGGTGGGCCGGGGTGTTACGTTAATGGGCGGAGTCACCTAGTGCAG | 16500 fluorescence intensity (a.u.) |
| CTTGGACCCACTTAATATGTTATATGGCTATTTCTAGTCACGGAGTCACCTAGTGCAG | 8220 fluorescence intensity (a.u.) |
| TCAGTTTTTGTTTGCAATGTTTGACCACTCGTCTTATTCACGGAGTCACCTAGTGCAG | 18500 fluorescence intensity (a.u.) |
| TGCACCTGGCCGCGTTGACCGTTCGAAATGTATATATTCCCGGAGTCACCTAGTGCAG | 19600 fluorescence intensity (a.u.) |
| GGTGTCTTGATTGATATGATTTAAATTATTCTTGGTCTTGCGGAGTCACCTAGTGCAG | 9570 fluorescence intensity (a.u.) |
| ACTTTTCTACACACATAAACTTCTAACTTTTTCATCACATCGGAGTCACCTAGTGCAG | 13400 fluorescence intensity (a.u.) |
| ATTGTTTTTATAGGGGAGGGGAGGCGGGATCGAGCCCGGGCGGAGTCACCTAGTGCAG | 15100 fluorescence intensity (a.u.) |
| GGCGGGGTTGGGGCGGCAGGCGGCTGTGAGGTTCTTGATTCGGAGTCACCTAGTGCAG | 16100 fluorescence intensity (a.u.) |
| ACTGTGGTTTCTAGTGGGTTTTATTATTTTATAATTTGTACGGAGTCACCTAGTGCAG | 8480 fluorescence intensity (a.u.) |
| CCGCCGGACTCTCAAAATCCCAAGTCTCAACTCGATCAGCCGGAGTCACCTAGTGCAG | 8170 fluorescence intensity (a.u.) |
| TGTCTGGTCAACGCACAATTTCGGTCAGTAACTCCCTGGCCGGAGTCACCTAGTGCAG | 9770 fluorescence intensity (a.u.) |
| TTGGGTGGGATTTAAACAGGGTATTAGTGGATAATGATGTCGGAGTCACCTAGTGCAG | 9570 fluorescence intensity (a.u.) |
| GGGTTCTTGGCTACTGGGGCTGTCTCTCTATCTTTCTTGACGGAGTCACCTAGTGCAG | 21600 fluorescence intensity (a.u.) |
| CCTCTTTATTCCATTAGCTTTTTTCATCTTCTGCTCCATCCGGAGTCACCTAGTGCAG | 10500 fluorescence intensity (a.u.) |
| GTTTTGACTTTTTTTTCTAATAAAATTTCTTTTATGTTTGCGGAGTCACCTAGTGCAG | 18600 fluorescence intensity (a.u.) |
| GGGAAACCAGGCTATCCTCTTGGTCACTCTGCACCAATTCCGGAGTCACCTAGTGCAG | 10500 fluorescence intensity (a.u.) |
